The target in assay [1] is T1, 3-phosphoinositide-dependent protein kinase 1 (Homo sapiens) (UniProt O15530).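 Also: values are mean inhibition of PDK1.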
T1 sequence (whole entry): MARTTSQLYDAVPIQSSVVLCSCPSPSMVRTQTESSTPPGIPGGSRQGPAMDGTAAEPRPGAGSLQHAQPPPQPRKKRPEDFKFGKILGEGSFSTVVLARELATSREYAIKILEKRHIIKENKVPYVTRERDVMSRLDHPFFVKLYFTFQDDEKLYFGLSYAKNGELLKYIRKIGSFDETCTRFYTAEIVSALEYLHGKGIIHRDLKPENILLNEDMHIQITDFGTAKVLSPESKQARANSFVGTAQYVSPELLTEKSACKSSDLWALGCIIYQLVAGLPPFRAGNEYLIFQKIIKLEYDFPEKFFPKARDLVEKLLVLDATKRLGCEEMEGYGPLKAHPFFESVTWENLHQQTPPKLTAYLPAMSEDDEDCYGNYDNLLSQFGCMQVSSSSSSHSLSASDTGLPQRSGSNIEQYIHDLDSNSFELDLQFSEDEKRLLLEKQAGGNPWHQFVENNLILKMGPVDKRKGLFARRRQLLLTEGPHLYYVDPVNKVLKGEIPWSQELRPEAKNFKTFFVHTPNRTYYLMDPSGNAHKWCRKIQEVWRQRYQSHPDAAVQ
The following applies: at 0.1 µM.

The target in assay [2] is cAMP-dependent protein kinase catalytic subunit alpha (Homo sapiens) (UniProt P17612). The following applies: at 0.1 µM.
The target is the same in assay [3]. The following applies: at 1 µM.
The target of assay [4] is Protein kinase C alpha type (Homo sapiens) (UniProt P17252). The following applies: at 0.1 µM.
Assay [5] shares this target. The following applies: at 1 µM.
For assay [6], the target named is Protein kinase C beta type (Homo sapiens) (UniProt P05771). The following applies: at 0.1 µM.
The target is the same in assay [7]. The following applies: at 1 µM.
Assay [8] concerns the target Protein kinase C eta type (Homo sapiens) (UniProt P24723). The following applies: at 0.1 µM.
The target is the same in assay [9]. The following applies: at 1 µM.
Assay [10] has as its target Protein kinase C gamma type (Homo sapiens) (UniProt P05129). The following applies: at 0.1 µM.
The target is the same in assay [11]. The following applies: at 1 µM.
The target of assay [12] is T2, Protein kinase C iota type (Homo sapiens) (UniProt P41743).
T2 sequence (whole entry): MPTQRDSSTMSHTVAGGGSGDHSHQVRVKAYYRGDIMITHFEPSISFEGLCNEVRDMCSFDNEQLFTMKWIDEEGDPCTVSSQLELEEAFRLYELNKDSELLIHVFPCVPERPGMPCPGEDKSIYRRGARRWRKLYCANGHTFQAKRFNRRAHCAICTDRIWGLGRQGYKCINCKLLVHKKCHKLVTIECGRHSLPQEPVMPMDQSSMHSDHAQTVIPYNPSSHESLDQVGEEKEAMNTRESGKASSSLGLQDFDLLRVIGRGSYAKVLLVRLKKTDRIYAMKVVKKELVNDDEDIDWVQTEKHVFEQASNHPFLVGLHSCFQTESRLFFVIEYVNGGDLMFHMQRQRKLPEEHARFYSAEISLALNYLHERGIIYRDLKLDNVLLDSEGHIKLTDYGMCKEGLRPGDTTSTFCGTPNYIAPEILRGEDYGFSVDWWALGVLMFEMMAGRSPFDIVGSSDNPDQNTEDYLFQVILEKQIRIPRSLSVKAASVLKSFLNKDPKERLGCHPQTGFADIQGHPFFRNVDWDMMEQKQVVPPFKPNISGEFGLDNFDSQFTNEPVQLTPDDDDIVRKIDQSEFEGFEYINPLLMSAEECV
The following applies: at 0.1 µM.

Assay [13] has as its target T2, Protein kinase C iota type (Homo sapiens). The following applies: at 1 µM.
Assay [14] has as its target Protein kinase C theta type (Homo sapiens) (UniProt Q04759). The following applies: at 0.1 µM.
The target is the same in assay [15]. The following applies: at 1 µM.
For assay [16], the target named is Protein kinase C beta type (Homo sapiens) (UniProt P05771). The following applies: at 0.1 µM. This is another data set of the same source.
The target is the same in assay [17]. The following applies: at 1 µM. This is another data set of the same source.
The target in assay [18] is T3, Serine/threonine-protein kinase D1 (Homo sapiens) (UniProt Q15139).
T3 sequence (whole entry): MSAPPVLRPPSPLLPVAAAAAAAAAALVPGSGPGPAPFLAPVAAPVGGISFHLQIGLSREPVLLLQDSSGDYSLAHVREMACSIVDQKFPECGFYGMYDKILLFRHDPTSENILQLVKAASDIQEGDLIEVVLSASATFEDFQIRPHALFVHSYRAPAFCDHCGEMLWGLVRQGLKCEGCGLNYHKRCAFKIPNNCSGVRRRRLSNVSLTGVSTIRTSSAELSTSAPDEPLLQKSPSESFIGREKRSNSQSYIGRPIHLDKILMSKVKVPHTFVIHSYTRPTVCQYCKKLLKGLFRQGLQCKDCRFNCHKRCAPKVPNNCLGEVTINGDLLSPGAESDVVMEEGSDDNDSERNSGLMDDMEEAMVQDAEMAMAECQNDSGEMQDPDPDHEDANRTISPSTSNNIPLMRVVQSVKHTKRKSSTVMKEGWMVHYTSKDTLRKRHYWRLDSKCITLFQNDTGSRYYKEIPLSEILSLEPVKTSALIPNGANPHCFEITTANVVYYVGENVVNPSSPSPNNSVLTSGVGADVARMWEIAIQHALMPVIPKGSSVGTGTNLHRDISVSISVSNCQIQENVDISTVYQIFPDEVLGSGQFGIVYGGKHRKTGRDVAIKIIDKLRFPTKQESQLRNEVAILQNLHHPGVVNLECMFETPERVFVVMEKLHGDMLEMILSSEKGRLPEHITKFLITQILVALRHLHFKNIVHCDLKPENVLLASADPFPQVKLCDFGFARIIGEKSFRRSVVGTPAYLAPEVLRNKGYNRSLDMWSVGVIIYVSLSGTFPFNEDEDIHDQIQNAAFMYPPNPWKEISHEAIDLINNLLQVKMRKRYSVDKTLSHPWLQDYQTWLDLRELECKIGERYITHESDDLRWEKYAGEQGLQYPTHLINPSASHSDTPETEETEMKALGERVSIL
The following applies: at 0.1 µM.

Assay [19] addresses T3, Serine/threonine-protein kinase D1 (Homo sapiens). The following applies: at 1 µM.
In assay [20] the target is T4, Serine/threonine-protein kinase D2 (Homo sapiens) (UniProt Q9BZL6).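 Also: reported percent inhibition values are means, part of the GSK PKIS kinase panel screen.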
T4 sequence (whole entry): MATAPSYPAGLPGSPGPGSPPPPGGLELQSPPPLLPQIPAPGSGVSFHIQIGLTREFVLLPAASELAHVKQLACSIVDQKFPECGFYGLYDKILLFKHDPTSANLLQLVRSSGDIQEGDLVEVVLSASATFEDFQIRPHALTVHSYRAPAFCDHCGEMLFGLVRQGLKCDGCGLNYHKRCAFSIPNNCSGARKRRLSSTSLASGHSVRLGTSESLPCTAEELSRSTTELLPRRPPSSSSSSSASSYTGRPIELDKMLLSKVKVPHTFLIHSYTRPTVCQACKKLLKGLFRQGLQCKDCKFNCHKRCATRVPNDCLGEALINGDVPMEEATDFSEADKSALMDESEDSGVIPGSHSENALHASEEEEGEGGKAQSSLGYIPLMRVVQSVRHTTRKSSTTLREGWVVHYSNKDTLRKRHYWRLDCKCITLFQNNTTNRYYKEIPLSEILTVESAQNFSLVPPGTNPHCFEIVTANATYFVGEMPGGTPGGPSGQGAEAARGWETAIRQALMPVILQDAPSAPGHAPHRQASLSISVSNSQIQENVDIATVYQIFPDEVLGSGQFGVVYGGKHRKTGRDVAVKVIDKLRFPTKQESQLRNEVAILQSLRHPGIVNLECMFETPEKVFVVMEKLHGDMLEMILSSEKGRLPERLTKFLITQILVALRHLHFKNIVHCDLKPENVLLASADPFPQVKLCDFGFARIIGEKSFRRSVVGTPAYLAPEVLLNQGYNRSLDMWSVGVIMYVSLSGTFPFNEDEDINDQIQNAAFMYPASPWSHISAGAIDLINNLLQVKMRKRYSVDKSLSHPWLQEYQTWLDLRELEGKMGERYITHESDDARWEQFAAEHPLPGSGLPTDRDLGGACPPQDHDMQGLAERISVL
The following applies: at 0.1 µM.

Sequence of Protein kinase C theta type (Homo sapiens) (Q04759 whole entry, looked up): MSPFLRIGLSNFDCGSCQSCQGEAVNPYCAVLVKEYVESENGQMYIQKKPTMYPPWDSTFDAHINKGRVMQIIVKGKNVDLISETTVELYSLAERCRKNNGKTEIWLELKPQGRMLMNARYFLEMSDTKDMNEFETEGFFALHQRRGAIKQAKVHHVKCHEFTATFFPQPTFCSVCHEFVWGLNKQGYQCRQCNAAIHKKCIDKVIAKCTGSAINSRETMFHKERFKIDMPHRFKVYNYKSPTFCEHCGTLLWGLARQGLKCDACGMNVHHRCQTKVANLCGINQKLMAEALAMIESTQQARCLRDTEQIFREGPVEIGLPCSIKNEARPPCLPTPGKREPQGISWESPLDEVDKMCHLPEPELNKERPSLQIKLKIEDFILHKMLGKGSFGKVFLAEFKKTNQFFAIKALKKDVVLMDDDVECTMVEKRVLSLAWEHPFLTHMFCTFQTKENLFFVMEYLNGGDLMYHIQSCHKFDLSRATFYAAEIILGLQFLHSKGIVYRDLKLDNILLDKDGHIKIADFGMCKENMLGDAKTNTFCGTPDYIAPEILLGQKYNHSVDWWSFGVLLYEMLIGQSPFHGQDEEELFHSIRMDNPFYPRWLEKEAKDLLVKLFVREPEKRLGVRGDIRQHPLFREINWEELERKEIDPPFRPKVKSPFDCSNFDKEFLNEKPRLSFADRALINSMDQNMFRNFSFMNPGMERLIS
Sequence of Protein kinase C beta type (Homo sapiens) (P05771 2-671 limits assumed): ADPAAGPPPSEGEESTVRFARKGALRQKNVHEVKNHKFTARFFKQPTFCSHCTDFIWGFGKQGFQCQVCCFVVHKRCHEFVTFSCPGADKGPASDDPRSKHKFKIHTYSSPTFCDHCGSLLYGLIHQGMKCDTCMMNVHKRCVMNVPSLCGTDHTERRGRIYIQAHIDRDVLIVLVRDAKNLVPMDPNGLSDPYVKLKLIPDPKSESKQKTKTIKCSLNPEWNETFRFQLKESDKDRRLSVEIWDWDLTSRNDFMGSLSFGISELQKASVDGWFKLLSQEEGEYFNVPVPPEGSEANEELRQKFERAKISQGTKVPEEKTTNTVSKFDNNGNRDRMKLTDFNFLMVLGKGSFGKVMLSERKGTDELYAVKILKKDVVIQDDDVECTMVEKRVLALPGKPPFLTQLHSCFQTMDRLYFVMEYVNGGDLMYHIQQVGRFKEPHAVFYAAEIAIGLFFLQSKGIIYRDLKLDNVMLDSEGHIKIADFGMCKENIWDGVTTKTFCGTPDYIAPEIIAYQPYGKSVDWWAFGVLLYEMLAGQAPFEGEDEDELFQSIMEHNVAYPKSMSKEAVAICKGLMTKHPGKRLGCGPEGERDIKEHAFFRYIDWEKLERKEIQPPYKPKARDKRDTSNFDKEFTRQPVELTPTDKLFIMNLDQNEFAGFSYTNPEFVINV
Sequence of Protein kinase C eta type (Homo sapiens) (P24723 whole entry): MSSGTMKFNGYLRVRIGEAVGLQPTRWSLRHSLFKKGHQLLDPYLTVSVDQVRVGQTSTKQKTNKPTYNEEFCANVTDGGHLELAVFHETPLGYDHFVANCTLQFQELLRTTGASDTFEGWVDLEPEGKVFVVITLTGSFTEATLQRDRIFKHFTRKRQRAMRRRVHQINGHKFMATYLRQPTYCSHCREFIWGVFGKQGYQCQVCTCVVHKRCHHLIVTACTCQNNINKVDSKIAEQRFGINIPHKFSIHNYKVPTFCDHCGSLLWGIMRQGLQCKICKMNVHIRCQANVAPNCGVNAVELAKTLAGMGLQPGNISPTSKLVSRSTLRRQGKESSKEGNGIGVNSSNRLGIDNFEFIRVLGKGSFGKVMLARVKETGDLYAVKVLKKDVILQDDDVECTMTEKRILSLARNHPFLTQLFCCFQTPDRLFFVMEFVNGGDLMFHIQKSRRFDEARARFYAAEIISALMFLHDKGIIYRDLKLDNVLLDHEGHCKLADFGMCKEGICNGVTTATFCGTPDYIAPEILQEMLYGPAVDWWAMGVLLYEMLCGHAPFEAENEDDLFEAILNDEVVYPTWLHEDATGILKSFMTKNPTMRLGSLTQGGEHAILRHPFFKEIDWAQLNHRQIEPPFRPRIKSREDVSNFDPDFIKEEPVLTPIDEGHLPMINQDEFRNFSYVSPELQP

By inhibition is commonly meant the relative decrease from the control value, in per cent. Consider `COc1cc(C=NNc2ncnc3c2cnn3-c2ccccc2)ccc1O`, for which the inhibition in assay [1] was found to be 3.92%; in [2] it was 1.37%; in assay [3] it was 1.88%; in assay [4], 0.49%; in [5], 3.62%; in assay [6], 1.19%. For the same molecule, the inhibition was found to be 4.02% in assay [7]; 3.68% in assay [8]; 0.52% in [9]; 1.8% in [10]; 12.4% in [11]; 1.32% in assay [12]. Besides, the inhibition in assay [13] was 5.26%; in assay [14], 0.44%; in assay [15], 0.62%; in assay [16] it was 1.72%; in assay [17], 5.98%; in assay [18] it was 1.65%. In addition, the values for the inhibition in assay [19] and in assay [20] were 3.18% and 1.16%, respectively.

`Cc1cc(O)cc(C)c1/C=C/c1cncc(-c2nn[nH]n2)c1`: the inhibition in assay [1] was 2.02%; in assay [2], -1.63%; in [3] it was -1.78%; in assay [4] it was -2.41%; in assay [5], -0.54%; in [6], 0.1%. The inhibition is 2.35% in [7]; 1% in [8]; 5.67% in assay [9]; -3.08% in [10]; 3.79% in [11]; 2.14% in assay [12]. Moreover, the inhibition in assay [13] stood at 2.11%; in [14] it was 2.61%; in assay [15], 3.08%; in [16], 1.15%; in assay [17] it was 4.04%; in [18] it was 1.38%. Besides, the inhibition in [19] was 4.65%; in [20] it was 2.35%.

In the case of `O=C1NC(=O)C(c2ccccc2Cl)=C1Nc1cccc(O)c1`, the inhibition in assay [1] was found to be 0.81%; in assay [2], 1.52%; in assay [3], 2.92%; in assay [4], 0.83%; in assay [5], 3.41%; in assay [6], 0.31%. Besides, the inhibition in [7] was 5.5%; in assay [8], 2.05%; in assay [9], 5.24%; in assay [10], -3.81%; in assay [11] it was 1.06%; in assay [12] it was 1.73%. Moreover, the inhibition in assay [13] amounted to 3.13%; in [14], 1.38%; in assay [15], 3.85%; in assay [16] it was 2.15%; in [17] it was 14.5%; in [18], 2.34%. The inhibition in assay [19] was 4.55%; in assay [20], 1.91%.

Consider `CCCN1CCC=C(c2ccc(Nc3nc(Nc4ccccc4C(N)=O)c4cc[nH]c4n3)c(C)c2)C1`, for which the inhibition in [1] was -0.1%; in assay [2] it was 2.92%; in [3] it was 2.79%; in [4] it was 0.33%; in [5] it was 6.13%; in assay [6], -0.14%. The inhibition in assay [7] is -0.64%; in assay [8] it was 5.56%; in assay [9] it was 4.73%; in [10], 3.41%; in [11] it was 9.77%; in assay [12] it was 0.1%. The inhibition came out at 1.27% in assay [13]; 2.34% in assay [14]; 3.28% in assay [15]; 1.44% in [16]; 3.5% in [17]; 33.8% in assay [18]. Moreover, the inhibition in assay [19] came to 71.3%; in assay [20] it was 25.1%.

In the case of `CS(=O)(=O)CCNCc1nc(-c2ccc3ncnc(Nc4ccc(F)c(Cl)c4)c3c2)cs1`, the inhibition in assay [1] turned out to be 1.98%; in [2] it was 1.17%; in [3] it was 1.29%; in assay [4], 0.29%; in assay [5], 0.92%; in assay [6], 1.56%. Moreover, the inhibition in assay [7] is 2.07%; in assay [8], 1.59%; in [9] it was 3.26%; in assay [10] it was 2.71%; in assay [11], 0.73%; in assay [12], -0.92%. Also, the inhibition in [13] is -0.18%; in [14], 0.64%; in [15] it was 2.27%; in assay [16] it was -0.23%; in assay [17], 2.18%; in [18] it was 1.88%. In addition, the inhibition in [19] was found to be 2.6%; in [20], 0.4%.

For the molecule `CCn1c(-c2nonc2N)nc2cncc(C(=O)N3CC[C@H](N)C3)c21`, the inhibition in assay [1] turned out to be 9.36%; in assay [2], 49.1%; in assay [3], 82.2%; in [4], 5.69%; in assay [5], 45.5%; in assay [6] it was 43.9%. Moreover, the inhibition in [7] was determined as 74.5%; in [8], 51.2%; in [9] it was 88.3%; in assay [10], 6.77%; in [11], 41.1%; in assay [12] it was 8.94%. Further, the inhibition in assay [13] was determined as 40%; in assay [14], 5.26%; in assay [15] it was 23.8%; in assay [16], 11.4%; in assay [17], 45.6%; in [18], 4.56%. The inhibition in assay [19] worked out at 9.27%; in assay [20] it was 6.65%.

Values taken from ChEMBL document CHEMBL1961873, “Compounds: GSK PKIS; Assays: Nanosyn kinase panel” (2012).
